These results are taken from PubChem BioAssay (NCATS).

The nature of assay [1]: qHTS profiling for inhibitors of Plasmodium falciparum (3D7) proliferation (AID 743322; call rule not given here;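 note: infected erythrocytes exposed to compound for 72 h before lysis; 100% = DMSO vehicle wells and 0% = 0.29 µM artemisinin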). Conditions: P. falciparum 3D7 proliferation; at 28.7 µM (top of the series) unless noted. In outline:
(§1)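 Parasite DNA was quantified by SYBR Green I fluorescence (ex 485, em 535 nm) after overnight lysis in saponin/Triton buffer at room temperature. Cultures at 0.3% parasitemia and 2.5% hematocrit were first exposed to compound for 72 h at 37 C; signals were normalised to artemisinin (0.29 uM) and vehicle wells.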
(In general: In qHTS, concentration-response curves come from the screen itself.)

A short description of assay [2]: qHTS profiling for inhibitors of Plasmodium falciparum (DD2) proliferation (AID 743323; call rule not given here). To be noted: lower = more inhibition; at 28.7 µM (top of the series) unless noted. Summed up:
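P. falciparum Dd2-infected erythrocytes (0.3% parasitemia, 2.5% hematocrit) exposed 72 h at 37 C, 5% CO2. Lysis with SYBR Green, overnight at room temperature, fluorescence 485/535 nm; normalized to 0.29 uM artemisinin and DMSO.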

Assay [3] in a line: qHTS profiling for inhibitors of Plasmodium falciparum (HB3) proliferation (AID 743324).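 Note: 100% = DMSO vehicle wells and 0% = artemisinin-treated control wells.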 Conditions: Plasmodium falciparum HB3 blood-stage proliferation; at 28.7 µM (top of the series) unless noted. In outline:
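SYBR Green fluorescence (485 ex/535 em) of lysed cultures, incubated overnight at room temperature in the dark, quantifies parasite DNA. Infected erythrocytes at 0.3% parasitemia and 2.5% hematocrit were exposed 72 h; values normalized to DMSO and 0.29 uM artemisinin controls.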

Assay [4] can be described thus: qHTS profiling of the MIPE4 collection as inhibitors of Plasmodium falciparum (3D7) proliferation (AID 743344; call rule not given here;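 note: scaled between DMSO vehicle wells and 0.29 µM artemisinin as full inhibition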). To be noted: P. falciparum 3D7 in erythrocytes, SYBR Green DNA fluorescence, 72 h; at 28.5 µM (top of the series) unless noted. Summed up:
as §1

Assay [5] can be described thus: qHTS profiling of the MIPE4 collection as inhibitors of Plasmodium falciparum (DD2) proliferation (AID 743345; call rule not given here). Conditions: P. falciparum Dd2 in erythrocytes, SYBR Green DNA, 72 h; at 28.5 µM (top of the series) unless noted. Summed up:
as §1

Assay [6] in a line: qHTS profiling of the MIPE4 collection as inhibitors of Plasmodium falciparum (DD2) proliferation (Rep 2) (AID 743346; call rule not given here). Conditions: P. falciparum Dd2 in erythrocytes, SYBR Green DNA, 72 h; at 28.5 µM (top of the series) unless noted. Summed up: as §1
Assay [7] is described as follows: qHTS profiling of the MIPE4 collection as inhibitors of Plasmodium falciparum (HB3) proliferation (AID 743347; call rule not given here;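 note: plate controls were DMSO vehicle wells for no effect and artemisinin wells for full effect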). To be noted: P. falciparum HB3 in erythrocytes, SYBR Green DNA, 72 h; at 28.5 µM (top of the series) unless noted. In outline:
as §1

Assay [8] can be described thus: High-throughput drug toxicity screening in the BPDCN cell line Gen2.2 (AID 1224824; call rule not given here;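 note: cells exposed to compounds for 48 h before reading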). To be noted: Gen2.2 BPDCN cells; at 45.8 µM (top of the series) unless noted. Summed up: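 Gen2.2 cells (500/well) in phenol red-free RPMI with 10% FBS were exposed to compounds for 48 h at 37 °C, 5% CO2. Viability was read by CellTiter-Glo luminescence and normalized to DMSO (100%) and 9.2 uM bortezomib (0%).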

The nature of assay [9]: High-throughput drug toxicity screening in the BPDCN cell line Cal-1 (AID 1224825; call rule not given here). Conditions: Cal-1 BPDCN cell viability, qHTS; at 45.8 µM (top of the series) unless noted. Summed up: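 Viability of the BPDCN line Cal-1 is measured as ATP-based luminescence (CellTiter-Glo) following 48 h incubation with compounds. Percent activity uses DMSO-treated wells as 100% and 9.2 uM bortezomib as 0%.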

Assay [10] can be described thus: qHTS assay for measurement of the activity of small molecule inhibitors on Zika virus induced Caspase-3 activity in human iPSC derived neural progenitor cells (hNPCs) (AID 1224857). Note: % of control where 0% means no effect; nearly all actives have a fitted effect of over 65% in size. In outline:
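Quantitative HTS format: human iPSC neural progenitors, 1 h compound pretreatment, ZIKV 2 FFU/cell for 6 h at 37 C. Percent inhibition derived from luminescent caspase-3/7 signal between uninfected and infected controls.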

Assay [11] is described as follows: qHTS assay for measurement of the activity of small molecule inhibitors on Zika virus induced Caspase-3 activity in human astrocytoma cells (AID 1224859).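 Note: plate controls were ZIKV-infected untreated cells for no effect and uninfected cells for full effect.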 Summed up:
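Readout is luminescence from Caspase-Glo 3/7 added after a 6 h ZIKV infection (2 FFU/cell) of compound-pretreated (1 h) SNB-19 cells; data expressed as % inhibition versus uninfected and infected wells.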

The nature of assay [12]: qHTS Screen of the MIPE 4.0 Collection Against Ewings Sarcoma (RDES) (AID 1259252). Note: nearly all actives have a fitted effect of over 35% in size. Note: potency is the fitted concentration of half-maximal effect. In outline:
(§2)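 Here, cells in 5% FBS RPMI were exposed for two days (48 h) to compound dilutions added four hours after plating. ATP-based CellTiter-Glo luminescence measured viability, normalized to vehicle and no-cell blanks.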

Assay [13] is described as follows: qHTS Screen of the MIPE 4.0 Collection Against Ewings Sarcoma (TC71) (AID 1259253). Note: nearly all actives have a fitted effect of over 40% in size. Note: potency is the fitted concentration of half-maximal effect. Summed up:
as §2

Assay [14] can be described thus: qHTS Screen of the MIPE 4.0 Collection Against Ewings Sarcoma (EW8) (AID 1259255).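 For viability: 100% = DMSO-treated cells and 0% = medium-only wells without cells.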 Note: nearly all actives have a fitted effect of over 35% in size. Note: potency is the fitted concentration of half-maximal effect. Summed up: as §2
Assay [15] in a line: qHTS Assay for Identifying Gametocytocidal Compounds (AID 743244).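 Note: % is set by controls: 0 for no effect and ±100 for the full control effect; actives lower the fluorescent signal which means gametocytes are killed.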 To be noted: P. falciparum 3D7 stage III-V gametocytes, alamarBlue, 72 h; max response: stronger effect = lower value. Summed up:
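A resazurin-based viability read-out was applied to mature P. falciparum gametocytes: 72 h compound treatment, then 24 h dye incubation, with falling fluorescence signalling gametocytocidal effect.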

Assay [16] in a line: qHTS assay for cell viability of HEK293 cells (AID 743288). Note: % is set by controls: 0 for no effect and ±100 for the full control effect; nearly all actives have a fitted effect of over 50% in size. Conditions: ATP luminescence (CellTiter-Glo), 18 h; max response: stronger effect = lower value. Summed up:
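After 18 h compound exposure at 37 C, parental HEK293 cells (2,000/well) are lysed with CellTiter-Glo and luminescence is read following 30 min at room temperature.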

Assay [17] is described as follows: qHTS assay for cell viability of the p53RE-bla HCT-116 cell line (AID 743292). Note: % is set by controls: 0 for no effect and ±100 for the full control effect; nearly all actives have a fitted effect of over 55% in size. In outline: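 CellSensor p53RE-bla HCT-116 cells, 4,000/well, preincubated 5 h at 37 C, then exposed to compounds in DMSO for 16 h at 37 C. Viability read as CellTiter-Glo luminescence (intracellular ATP) after 30 min at room temperature.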

Where “and” joins values, the source holds several entries; their conditions need not be identical. Equal entries are not always repeated. Records with an inconclusive call do not appear. Calls of active or inactive are those of the source. Unless noted, calls come from the whole dose curve; as a rule, active = well fitted curve in the direction sought with a large enough effect; inconclusive = small, poorly fitted or top-dose-only effect, or another doubt; inactive = no such curve, though single readings can be large; an effect the other way counts as inactive or inconclusive.

With `Cc1c(CN2CCN(C(=O)C(C)C)CC2)sc2c(N3CCOCC3)nc(-c3cnc(N)nc3)nc12`, the remaining parasite growth % (stronger effect = lower value) in assay [1] stood at 12.2%. Besides, the activity, percent of control in [2] was found to be 23.2%. Moreover, in [3], the remaining proliferation (% of control), lower = more inhibition was determined as 8.2%. This compound also returned a parasite growth, % of DMSO control in assay [4] of 12.5%. The parasite growth remaining, % of DMSO control (lower = more inhibition) in assay [5] is 25.7%. Besides, the parasite growth, % of control (lower = inhibition) in assay [6] was determined as 14.5%. For the same compound, the growth, % of control in [7] was 4.71%. For the same compound, in assay [8], the cell viability, % of control (lower = more cytotoxic) came out at 2.32%. Also, the viability (% of control) in assay [9] turned out to be 3.99%. Moreover, the Potency result in [10] and in assay [11] was “inactive” throughout. Moreover, the values for the Potency in assay [12], in [13] and in [14] were 0.0833 µM (active), 0.148 µM (active) and 0.105 µM (active), respectively.

In the case of `CCCC(CCC)C(=O)O`, the max response in [15] was 8.46% (inactive) and 5.84% (inactive); in assay [16] it was 3.06% (inactive) and -3.28% (inactive) and -9.08% (inactive). Also, the Potency entry in assay [17], in [10], in assay [11], in assay [12], in assay [13] and in assay [14] was “inactive” each time. For the same compound, in assay [5], the parasite growth remaining, % of DMSO control (lower = more inhibition) stood at 103%. Also, in assay [6], the parasite growth, % of control (lower = inhibition) came to 148%. In [7], this compound showed a growth, % of control of 111%. For the same compound, the cell viability, % of control (lower = more cytotoxic) in [8] came out at 83.8%. The viability (% of control) in assay [9] was determined as 100%.

For the compound `CCN(c1ccccc1)c1cc(NC)[n+](C)c(C)n1`, the remaining parasite growth % (stronger effect = lower value) in [1] is 76.6%. The activity, percent of control in assay [2] was determined as 73.7%. Besides, in assay [3], the remaining proliferation (% of control), lower = more inhibition amounted to 38.1%. In addition, in assay [4], the parasite growth, % of DMSO control stood at 47.7%. Also, the parasite growth remaining, % of DMSO control (lower = more inhibition) in [5] was found to be 94.6%. Also, the parasite growth, % of control (lower = inhibition) in assay [6] was 58.7%. In addition, the growth, % of control in assay [7] turned out to be 85.9%. Further, the cell viability, % of control (lower = more cytotoxic) in assay [8] came out at 138%. In addition, in [9], the viability (% of control) stood at 119%. Also, the Potency entry in [10], in [11], in [13] and in assay [14] was “inactive” throughout. Further, the Potency in assay [12] is 7.43 µM (active).

Regarding `C[C@]1(c2nc3c(C(N)=O)cccc3[nH]2)CCCN1`, the max response in [15] was 20.1% (inactive). In assay [1], the remaining parasite growth % (stronger effect = lower value) is 93.1%. The compound further yielded an activity, percent of control in assay [2] of 87.4%. In [3], the remaining proliferation (% of control), lower = more inhibition came to 94%. The compound also displayed a parasite growth, % of DMSO control in assay [4] of 88.7%. Further, the parasite growth remaining, % of DMSO control (lower = more inhibition) in assay [5] amounted to 94.9%. In assay [6], the parasite growth, % of control (lower = inhibition) stood at 85.5%. Also, the growth, % of control in assay [7] worked out at 88.5%. The cell viability, % of control (lower = more cytotoxic) in assay [8] is 50.9%. Also, the viability (% of control) in assay [9] came out at 88%. Also, the Potency entry in [10], in [11], in [13] and in [14] was “inactive” each time.

For the compound `N#Cc1ccc(C(c2ccc(C#N)cc2)n2cncn2)cc1`, the max response in [15] is 16.5% (inactive) and 0.241% (inactive). Besides, the remaining parasite growth % (stronger effect = lower value) in assay [1] worked out at 85.5%. The activity, percent of control in assay [2] is 86.6%. The same compound showed a remaining proliferation (% of control), lower = more inhibition in assay [3] of 95.8%. The compound also showed a parasite growth, % of DMSO control in assay [4] of 89.2%. Besides, the parasite growth, % of control (lower = inhibition) in [6] was determined as 123%. The cell viability, % of control (lower = more cytotoxic) in assay [8] came out at 33%. Further, the viability (% of control) in assay [9] came to 70.2%. In addition, the Potency entry in assay [10] and in [11] was “inactive” throughout. Besides, the Potency in [14] is 20.9 µM (active).

On to `Nc1ncnc2nc(-c3ccc(N4CCOCC4)nc3)cc(-c3cccc(Br)c3)c12`, for which, in assay [15], the max response is -13.8% (inactive). For the same compound, the cell viability, % of control (lower = more cytotoxic) in assay [8] amounted to 76%. Further, in assay [9], the viability (% of control) amounted to 55.4%. Further, the Potency entry in assay [10] and in [11] was “inactive” in each case. Further, the results for the Potency in assay [13] and in assay [14] were 20.9 µM (active) and 33.2 µM (active), respectively.

For the compound `COc1nc(-c2ccc3c(c2)OCO3)n(-c2ccc(NC(=O)CSc3ccccc3)cc2)n1`, in [15], the max response is 6.75% (inactive). Also, in [1], the remaining parasite growth % (stronger effect = lower value) is 96.2%. Moreover, the activity, percent of control in [2] is 95.9%. This compound also yielded a remaining proliferation (% of control), lower = more inhibition in assay [3] of 94.2%. In assay [4], this compound came in with a parasite growth, % of DMSO control of 51.6%. In assay [6], the parasite growth, % of control (lower = inhibition) turned out to be 61.9%. Moreover, the growth, % of control in assay [7] was determined as 82%. The cell viability, % of control (lower = more cytotoxic) in [8] was found to be 127%. Besides, the viability (% of control) in [9] turned out to be 116%. Further, the Potency entry in assay [10], in assay [11] and in assay [14] was “inactive” each time. Moreover, the Potency in assay [13] is 20.9 µM (active).
